# In the supplement of paper PMC8183993:
# Where a name gives a salt, the structure may show the parent alone. ± gives the standard deviation of the averaged measurements. The full ranking holds about 3,100 compounds; the median of “mean cytoplasmic OPP incorporation (global translation) relative to DMSO” is about 100, and the lowest 2% start at about 56. The entries come from a sample that favours the lowest values as a whole.
# Tested on: U2OS
# Experiment: mean cytoplasmic OPP incorporation (global translation) relative to DMSO (% of DMSO); higher = more protein synthesis
# Details: 10 µM; 24 h
# Experimental: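 Primary image-based screen in U2OS cells: compounds at 10 uM for 24 h, then a 1 h o-propargyl-puromycin (OPP) pulse, click labelling, and high-throughput microscopy. Mean cytoplasmic OPP intensity and nuclei count were normalised to DMSO wells within each plate (DMSO = 100) and averaged over triplicate plates.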
row,SMILES,mean cytoplasmic OPP incorporation
1,CCCC(CCC)C(=O)NO [Valproic acid hydroxamate],110
2,COc1cc(OC)c(NC(=O)Nc2cc(C)on2)cc1Cl,103
3,CCOc1ccccc1OCC1CNCCO1 (stereo not drawn) [Viloxazine hydrochloride],87.8
4,Cc1cnc(NC(=O)Nc2cc(Br)c(C)cc2OC[C@@H]2CNCCO2)cn1,45.6
5,CC(=O)OCCN1C(=O)c2c(C)nc3ccc(S(=O)(=O)N4CCOCC4)cc3c2C1=O [Ivachtin],105
6,CCOC(=O)C1=CN(Cc2ccccc2)C=C(C(=O)OCC)C1c1ccccc1,99.2
7,Nc1ncn(C2CC(O)C(CO)O2)c(=O)n1 (stereo not drawn) [5-Aza-2-deoxycytidine],94.5
8,"CCCn1c(=O)c2[nH]c(-c3ccccc3)nc2n(CCC)c1=O [1,3-Dipropyl-8-phenylxanthine]",99.1
9,CCCn1c(=O)c(C)cn2nc(N)nc12,104
10,CCCC[C@@H](C=O)NC(=O)OC(C)(C)C,101
11,CC1=C(/C=C/C(C)=C/C=C/C(C)=C/C(=O)O)C(C)(C)CCC1O (stereo not drawn) [4-Hydroxyretinoic acid],101
12,COC(=O)[C@]12CCC(C)(C)C[C@H]1[C@H]1C(=O)C=C3[C@@]4(C)C=C(C#N)C(=O)C(C)(C)[C@@H]4CC[C@@]3(C)[C@]1(C)CC2 [Bardoxolone Methyl],25.6
13,"N[C@@H](Cc1cc(I)c(Oc2ccc(O)cc2)c(I)c1)C(=O)O [3,5-Diiodo-L-thyronine]",103
14,CC(=O)Nc1ccccc1 [Acetanilide (Antifebrin)],102
15,CCN(CC)Cc1ccc2cc(COC(=O)Nc3ccc(C(=O)NO)cc3)ccc2c1 [ITF2357 (Givinostat)],104
16,CC(C)[C@H](C(=O)Nc1ccc(C(=O)NO)cc1)c1ccccc1,53
17,COc1ccc(CN2C(=O)C(=O)c3cc(OC(F)(F)F)ccc32)cc1,102
18,CC(C)Oc1ccc2c(=O)c3cc(C(=O)O)ccc3oc2c1,102
19,O=[N+]([O-])c1ccccc1S(=O)(=O)NCC1CCC(CNCC2CCc3ccccc3C2)CC1 (stereo not drawn) [NTNCB hydrochloride],114
20,CC(C)NCCN(C(C)C)S(=O)(=O)c1ccc(Cl)cc1Cl,95.9
21,C[N+](C)([O-])CCNc1ccc(NCC[N+](C)(C)[O-])c2c1C(=O)c1c(O)ccc(O)c1C2=O [Banoxantrone dihydrochloride],87.9
22,O=C1c2ccccc2C(=O)c2c(NCCc3ccc(O)cc3)ccc(NCCc3ccc(O)cc3)c21,120
23,O=C1c2c(O)ccc(O)c2C(=O)c2c(NCCNCCO)ccc(NCCNCCO)c21 [Mitoxantrone dihydrochloride],20.9
24,CC(C)SC(=N)N [S-Isopropylisothiourea hydrobromide],102
25,CCCS(=O)(=O)c1nc(NC2CC2)cc(-c2ccc3c(ccn3C3CC(C)(C)NC(C)(C)C3)c2)n1,21.1
26,C=C1C(=O)O[C@@H](CCC)[C@@H]1C(=O)O [Butyrolactone 3],100

row,SMILES,mean cytoplasmic OPP incorporation
1,C[C@H](NC(=O)[C@@H]1CCCN1C(=O)[C@@H]1CCCN1C(=O)[C@@H](O)[C@H](N)Cc1ccccc1)C(N)=O [Apstatin],101
2,CCC[C@H](NC(=O)/C(C#N)=C/c1cccc(Br)n1)c1ccccc1,27.2
3,"C[C@H](NC(=O)/C(C#N)=C/c1ccc(O)c(O)c1)c1ccccc1 [Tyrphostin B44, (+) enantiomer]",96
4,C[C@H](NC(=O)/C(C#N)=C/c1cccc(Br)n1)c1ccccc1,56.2 ± 5.9
5,O=C(c1ccc(Cl)cc1Cl)n1nnc2ccccc21,111
6,CCCc1cc(C)[nH]c(=O)c1CNC(=O)c1cc(-c2ccnc(N3CCN(C)CC3)c2)cc2c1cnn2C(C)C,112
7,CC(=O)NCCc1c(Cc2ccccc2)[nH]c2ccccc12 [Luzindole],103
8,O=C(/C=C/c1cccc(S(=O)(=O)Nc2ccccc2)c1)NO [Belinostat (PXD101)],65.5
9,Cc1[nH]c2ccccc2c1CCNCc1ccc(/C=C/C(=O)NO)cc1 [Panobinostat],51.6
10,CCCCCCCCCCCCCCCC(=O)C1=C(O)[C@@H](CO)OC1=O,104
11,N[C@H](C(=O)O)[C@H](OCc1ccccc1)C(=O)O (racemic),103
12,CCS(=O)(=O)c1cccc(-c2cc(C(=O)NC3CCN(C)CC3)c(C)c3[nH]c4ncc(C)cc4c23)c1,46.8
13,COc1cc(C(=O)NC(=S)Nc2cccc(NC(=O)c3ccccc3)c2)cc(OC)c1OC,117
14,CN(C)c1nc(N)c(C(=O)Nc2cccnc2)nc1Cl [ACDPP hydrochloride],97.2
15,CN1CCC(c2c(O)cc(O)c3c(=O)cc(-c4ccccc4Cl)oc23)C(O)C1 (stereo not drawn) [Flavopiridol (Alvocidib) HCl],58.4
16,Cc1cc2c(cc1C1(c3ccc(C(=O)O)cn3)CC1)C(C)(C)CCC2(C)C,109
17,COc1cc(NC(C)CCCN)c2ncccc2c1 (stereo not drawn) [Primaquine diphosphate],36.1
18,C/C(=N\NC(=O)C1C(=O)NCC1c1ccccc1)c1cccc(Br)c1 (stereo not drawn),102
19,O=C(O)c1cc(O)ccc1O [Gentisic acid],101
20,CC(=O)N[C@@H](CSCC=C(C)CCC=C(C)CCC=C(C)C)C(=O)O [Acetyl-S-farnesyl-L-cysteine],123
21,OCC1OC(n2cnc3c(NC4CCCC4)nc(Cl)nc32)C(O)C1O (stereo not drawn) [2-Chloro-N6-cyclopentyladenosine],116
22,CCCCCS(=O)(=O)CCCCCCCCCCn1c(-c2ccc(O)cc2)c(C)c2cc(O)ccc21,104
23,O=C(CCCN1C(=O)c2cccc3cccc(c23)C1=O)NO [Nullscript],97.6
24,CCN(CCN(C)C)C(=O)CNCc1cc(C(N)=O)ccn1,96.2
25,O=C1NCCN1c1ncc([N+](=O)[O-])s1 [Niridazole],94.7
26,O=c1[nH]nc(Sc2ncc([N+](=O)[O-])s2)n1-c1ccc2c(c1)OCCO2,39.7 ± 16

row,SMILES,mean cytoplasmic OPP incorporation
1,C[C@H](CCC(=O)NCCS(=O)(=O)O)[C@H]1CC[C@H]2[C@@H]3CC[C@@H]4C[C@H](O)CC[C@]4(C)[C@H]3C[C@H](O)[C@]12C [Taurodeoxycholic acid],99.3
2,O=C(NCCCN1CCC2(CC1)OCc1ccccc12)[C@H]1CCCN1Cc1ccccc1,108
3,CCCCC[C@H](O)/C=C/[C@@H]1[C@H]2C/C(=C/CCCC(=O)O)C[C@H]2C[C@H]1O [Carbacyclin],101
4,Nc1nc(NCCc2ccc(O)cc2)nc2nc(-c3ccco3)nn12,99.2
5,COc1cc(C(=O)NCc2ccc(OCCN(C)C)cc2)cc(OC)c1OC [Trimethobenzamide hydrochloride],102
6,Cc1cc(C)c(N(Cc2ccccc2)S(=O)(=O)c2ccc(OCCNC(=O)c3cc4ccccc4o3)cc2)c(C(=O)NO)c1,103
7,CN(C)Cc1c(C(=O)NCCOc2ccc(C(=O)NO)cc2)oc2ccccc12,56
8,"O=C(O)COc1ccc(OCCNC[C@H](O)COc2ccccc2)cc1 [ICI 215,001 hydrochloride]",100
9,CCCCn1c(=O)c2[nH]c(C34CC5CC(CC3C5)C4)nc2n(CCCO)c1=O,117
10,CCC(CC)[C@H](NC(C)=O)[C@@H]1[C@H](O)[C@@H](C(=O)O)C[C@H]1NC(=N)N [Peramivir  Trihydrate],99.4
11,c1ccc2sc(N3CCN(Cc4ccc5c(c4)OCO5)CC3)nc2c1 [2-[1-(4-Piperonyl)piperazinyl]benzothiazole],105
12,Cc1cc(/C=C/c2ccc3cc(N(C)C)ccc3[n+]2C)c(C)n1-c1ccccc1 [Pyrvinium pamoate],22
13,CNCCCCOc1ccccc1Cc1ccccc1 [Bifemelane hydrochloride],107
14,"O=Cc1c2[nH]c3ccccc3c2cc2[nH]c3ccccc3c12 [6-Formylindolo [3,2-B] carbazole]",92.9
15,COc1ccc(OC)c(C(O)CNC(=O)CN)c1 (stereo not drawn) [Midodrine hydrochloride],48.8
16,COc1ccc2[nH]cc(CCNC(C)=O)c2c1 [Melatonin],103 ± 4.6
17,COc1ccc(C(=O)NCc2ccc(OCCN(C)C)cc2)cc1OC [Itopride],89.3
18,CC(C)[C@H](N)C(=O)N[C@H](C(=O)N[C@H](C(=O)O)C(C)C)C(C)C,114
19,O=C(/C=C/C#Cc1cccc(NS(=O)(=O)c2ccccc2)c1)NO [Oxamflatin],105
20,COc1cccc2c1C(=O)c1c(O)c3c(c(O)c1C2=O)C[C@@](O)(C(=O)CO)C[C@@H]3O[C@H]1C[C@H](N)[C@H](O)[C@H](C)O1 [Doxorubicin hydrochloride],54.8 ± 17
21,COc1cccc2c1C(=O)c1c(O)c3c(c(O)c1C2=O)C[C@@](O)(C(C)=O)C[C@@H]3O[C@H]1C[C@H](N)[C@H](O)[C@H](C)O1 [Daunorubicin HCl (Daunomycin HCl)],59.9
22,COc1cccc2c1C(=O)c1c(O)c3c(c(O)c1C2=O)C[C@@](O)(C(=O)CO)C[C@@H]3O[C@H]1C[C@H](N)[C@H](O)[C@H](C)O1 [Doxorubicin (Adriamycin)],67.1
23,CC(=O)[C@]1(O)Cc2c(O)c3c(c(O)c2[C@@H](O[C@H]2C[C@H](N)[C@H](O)[C@H](C)O2)C1)C(=O)c1ccccc1C3=O [Idarubicin HCl],60.3
24,COc1cccc2c1C(=O)c1c(O)c3c(c(O)c1C2=O)C[C@@](O)(C(=O)CO)C[C@@H]3O[C@H]1C[C@H](N)[C@H](O[C@@H]2CCCCO2)[C@H](C)O1 [Pirarubicin],59.9
25,COc1cccc2c1C(=O)c1c(O)c3c(c(O)c1C2=O)C[C@@](O)(C(C)=O)C[C@@H]3O[C@H]1C[C@H](N)[C@H](O)[C@H](C)O1 [Daunorubicin hydrochloride],40.7
26,COc1cccc2c1C(=O)c1c(O)c3c(c(O)c1C2=O)C[C@@](O)(C(=O)CO)C[C@@H]3O[C@H]1C[C@H](N)[C@@H](O)[C@H](C)O1 [Epirubicin HCl],59.5
